Results as given in PubChem BioAssay.
Activity calls are given as the source filed them. Unless noted, the rule behind the calls is not given here.

What was measured:
[1] = resazurin metabolic signal in HepG2 cells – cell-based, resazurin fluorescence, 24 h, PK04 Diversity Set, profiling panel (AID 1172); conditions: HepG2 viability, higher = more signal
[2] = budding yeast growth changes without added modifier – OD600, strain BY4716, 24 h, basal condition, primary screen (AID 1173); conditions: S. cerevisiae BY4716 growth, OD600, 24 h; higher = more signal, called active from +8 up or from −8 down
[3] = viability profiling in MM1S myeloma cells – cell-based, resazurin fluorescence, basal, 24 h, PK04 Diversity Set, profiling panel (AID 1174); conditions: higher = more signal, called active from +8 up or from −8 down;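 note: MM1S multiple myeloma cell line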
[4] = biological target: Dihydroorotate dehydrogenase (quinone), mitochondrial (Plasmodium falciparum (isolate 3D7)) (UniProt Q08210); assay: inhibition of P. falciparum DHODH – biochemical, C-terminal His tag, absorbance 600 nm, primary screen (AID 1175); conditions: PfDHODH enzyme, DCIP absorbance 600 nm; higher = more signal, called active from +8 up or from −8 down;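 note: recombinant parasite enzyme with a five histidine tag at its C terminus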
Sequence of Dihydroorotate dehydrogenase (quinone), mitochondrial (Plasmodium falciparum (isolate 3D7)) (Q08210 whole entry, looked up): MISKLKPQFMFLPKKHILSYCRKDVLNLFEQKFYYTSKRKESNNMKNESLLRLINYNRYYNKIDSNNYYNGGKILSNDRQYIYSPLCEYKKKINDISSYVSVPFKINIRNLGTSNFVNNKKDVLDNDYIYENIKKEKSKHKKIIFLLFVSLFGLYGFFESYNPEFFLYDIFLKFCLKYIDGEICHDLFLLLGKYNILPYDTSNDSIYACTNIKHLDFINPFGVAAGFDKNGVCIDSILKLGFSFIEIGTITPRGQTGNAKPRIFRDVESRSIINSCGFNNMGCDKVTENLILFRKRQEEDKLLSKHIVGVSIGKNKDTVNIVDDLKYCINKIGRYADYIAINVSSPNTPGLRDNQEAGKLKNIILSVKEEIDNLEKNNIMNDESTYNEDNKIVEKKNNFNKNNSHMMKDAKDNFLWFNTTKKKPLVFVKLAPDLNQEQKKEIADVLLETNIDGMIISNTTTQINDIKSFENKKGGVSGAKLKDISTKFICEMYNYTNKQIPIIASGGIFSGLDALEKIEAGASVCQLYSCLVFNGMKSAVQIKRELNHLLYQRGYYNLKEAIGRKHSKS

[5] = inhibition of PAO1 biofilm formation – strain PAO1, LB-PBS medium, absorbance 600 nm, primary screen (AID 1176); conditions: P. aeruginosa PAO1 growth/biofilm, A600, 12 h; higher = more signal
[6] = growth modulation of vineyard yeast isolate – strain RM11-1a, OD600, basal, 24 h, primary screen (AID 1177);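 note: cultures grown under basal conditions with no added stressor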; conditions: S. cerevisiae RM11-1a growth, OD600, 24 h; higher = more signal, called active from +8 up or from −8 down
[7] = growth of efflux-deficient E. coli DRC39 – strain DRC39, OD650, 24 h, E. coli filamentation inducers, primary screen (AID 1178);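 note: growth measured as culture turbidity by optical density at 650 nm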; conditions: E. coli DRC39 acrAB, higher = more signal, called active from +8 up or from −8 down
[8] = growth of efflux-deficient E. coli DRC39 – strain DRC39, OD650, 48 h, E. coli filamentation inducers, primary screen (AID 1179);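 note: screen aims at cell division blockers that make cells filament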; conditions: E. coli DRC39 delta-acrAB growth, higher = more signal, called active from +8 up or from −8 down
[9] = viability profiling in RPMI8226 myeloma cells – cell-based, resazurin fluorescence, basal, 24 h, PK04 Diversity Set, profiling panel (AID 1180); conditions: higher = more signal;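 note: RPMI8826 multiple myeloma cell line at 5000 cells per well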
[10] = biological target: E3 ubiquitin-protein ligase XIAP (Homo sapiens) (UniProt P98170); assay: small molecules binding XIAP protein – biophysical, small-molecule microarray, fluorescence 635 nm, primary screen (AID 1181); conditions: higher = more signal;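 note: score merges 667 nm emission and signal to noise over triplicate slides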
Sequence of E3 ubiquitin-protein ligase XIAP (Homo sapiens) (P98170 whole entry, looked up, the tested form may be a part): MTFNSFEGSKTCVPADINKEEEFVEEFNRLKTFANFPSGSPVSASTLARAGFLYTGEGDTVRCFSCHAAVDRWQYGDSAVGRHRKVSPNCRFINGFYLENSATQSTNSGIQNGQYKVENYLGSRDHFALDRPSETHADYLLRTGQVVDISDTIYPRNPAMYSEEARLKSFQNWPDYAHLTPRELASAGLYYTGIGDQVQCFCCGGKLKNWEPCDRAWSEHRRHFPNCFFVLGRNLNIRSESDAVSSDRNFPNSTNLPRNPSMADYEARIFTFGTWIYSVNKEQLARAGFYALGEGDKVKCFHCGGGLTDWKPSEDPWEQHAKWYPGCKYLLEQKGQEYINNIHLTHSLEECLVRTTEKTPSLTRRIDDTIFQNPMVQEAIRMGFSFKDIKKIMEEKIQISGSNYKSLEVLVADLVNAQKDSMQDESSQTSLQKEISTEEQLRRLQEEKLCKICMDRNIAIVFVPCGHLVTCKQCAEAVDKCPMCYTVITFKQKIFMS

[11] = system: XIP peptide (Xip251-270) binding; assay: XIP fragment 251-270 binding compounds – biochemical, small-molecule microarray, fluorescence 635/667 nm, 0.1 µg/mL protein, primary screen (AID 1182); conditions: fluorescent protein binding, 635 nm, higher = more signal, called active from +8 up or from −8 down
XIP peptide (Xip251-270) = assay: compounds binding XIP fragment 251-270 – biochemical, small-molecule microarray, fluorescence 635/667 nm, 0.5 µg/mL protein, primary screen (AID 1183); conditions: fluorescence 635 nm, higher = more signal
[12] = blood-stage malaria parasite viability loss – strain 3D7, DAPI fluorescence, 100 nL, primary screen (AID 1184);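 note: parasites grown inside human red blood cells in medium with human serum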; conditions: P. falciparum 3D7 growth, 3 d, higher = more signal
[13] = biological target: Homeobox protein Hox-A13 (Mus musculus) (UniProt Q62424); assay: disruptors of Hoxa13 oligonucleotide interaction – biochemical, fluorescence polarization, labeled oligonucleotide, primary screen (AID 1185); conditions: Hoxa13:DNA binding, 15 min, higher = more signal, called active from +8 up or from −8 down
Sequence of Homeobox protein Hox-A13 (Mus musculus) (Q62424 whole entry, looked up): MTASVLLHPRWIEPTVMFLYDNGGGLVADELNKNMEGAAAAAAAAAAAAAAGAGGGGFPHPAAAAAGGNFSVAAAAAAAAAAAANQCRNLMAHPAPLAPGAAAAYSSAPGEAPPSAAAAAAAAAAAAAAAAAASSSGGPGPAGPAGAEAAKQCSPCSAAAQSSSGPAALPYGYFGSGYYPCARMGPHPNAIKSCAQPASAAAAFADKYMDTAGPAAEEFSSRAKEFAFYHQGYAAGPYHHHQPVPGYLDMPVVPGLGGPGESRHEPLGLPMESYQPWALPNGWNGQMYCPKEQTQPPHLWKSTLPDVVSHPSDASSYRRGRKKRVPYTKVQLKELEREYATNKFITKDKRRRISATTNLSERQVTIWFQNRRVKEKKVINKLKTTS

[14] = blockers of DNA damage checkpoint Chk1 activation – imaging, HeLa, hydroxyurea, phospho-Chk1 antibody, percent positive cells, primary screen (AID 1186); conditions: hydroxyurea-induced phospho-Chk1 immunofluorescence imaging, higher = more signal
[15] = blockers of DNA damage checkpoint Chk1 activation – imaging, HeLa, hydroxyurea, phospho-Chk1 nuclear intensity, primary screen (AID 1187); conditions: hydroxyurea-induced phospho-Chk1 immunofluorescence imaging, higher = more signal

| SMILES | z-score [1] | z-score [2] | z-score [3] | composite z-score [4] | z-score [5] | z-score [6] | z-score [7] | z-score [8] | z-score [9] | composite z-score [10] | composite z-score [11] | composite z-score (XIP peptide (Xip251-270)) | z-score [12] | z-score [13] | z-score [14] | z-score [15] |
| --- | --- | --- | --- | --- | --- | --- | --- | --- | --- | --- | --- | --- | --- | --- | --- | --- |
| COCC(=C=CC[C@@H](O)c1ccccc1OCCO)C[C@@H](O)c1cc(Cl)cc(Cl)c1O | -0.127 | -2.33 (inactive) | -0.541 (inactive) | -1.31 (inactive) | 0.26 (inactive) | 0.216 (inactive) | -0.259 (inactive) | -0.424 (inactive) | -0.394 | -0.0553 | 0.589 (inactive) | 0.682 | -1.84 | -3.71 (inactive) | 0.161 (inactive) | 0.377 (inactive) |
| CN(C)C(=O)[C@@]1(Cc2ccccc2CN=[N+]=[N-])N=C(c2ccc(OCCCO)cc2)O[C@H]1c1ccccc1 | 0.0128 | 1.11 (inactive) | -1.82 (inactive) | 1.12 (inactive) | 0.41 (inactive) | 1.39 (inactive) | 0.316 (inactive) | 0.0743 (inactive) | -3.38 | -0.0118 | 1.79 (inactive) | 0.817 | -2.27 | -5.09 (inactive) | -0.631 (inactive) | -0.679 (inactive) |
| O=C1OCC=C[C@H]2OC34C=CCN(c5ccc6ccccc6c5)C(=O)[C@H]3N(CCCCCCO)C(=O)[C@@H]4[C@@H]12 (some centres undefined) | 0.551 | -0.7 (inactive) | 0.645 (inactive) | -1.24 (inactive) | -0.717 (inactive) | -0.472 (inactive) | 0.841 (inactive) | 0.982 (inactive) | 0.683 | 0.086 | 0.458 (inactive) | 0.2 | -0.341 | -5.38 (inactive) | -0.261 (inactive) | -0.572 (inactive) |
| O=C(NCc1ccccc1)[C@@H]1c2ccccc2C(=O)N(CC23CC4CC(CC(C4)C2)C3)[C@H]1c1ccc(CO)cc1 | -0.511 | -0.092 (inactive) | -1.12 (inactive) | -0.139 (inactive) | -0.245 (inactive) | 0.0739 (inactive) | -0.142 (inactive) | -0.179 (inactive) | -0.195 | 0.0623 | 0.149 (inactive) | 0.794 | -1.76 | -3.43 (inactive) | -0.221 (inactive) | -0.338 (inactive) |
| COCCCN1C(=O)[C@@]2(Cc3ccccc31)c1ccccc1C(=O)N(Cc1ccccc1C(F)(F)F)[C@H]2c1ccc(CO)cc1 | 0.0531 | 0.947 (inactive) | -0.0554 (inactive) | -20.2 (active) | 4.64 (inactive) | -0.305 (inactive) | 0.0576 (inactive) | -0.297 (inactive) | 0.0241 | -0.0373 | -0.219 (inactive) | 0.55 | -0.698 | -0.825 (inactive) | 0.25 (inactive) | 0.49 (inactive) |
| CC(=O)N1Cc2ccccc2C[C@@]2(COC(c3ccc(OCCCO)cc3)=N2)C1=O | 1.17 | -0.797 (inactive) | -0.15 (inactive) | -0.469 (inactive) | 2.26 (inactive) | -0.723 (inactive) | 1.73 (inactive) | 2.3 (inactive) | 0.266 | 1.2 | 1.44 (inactive) | 0.81 | -2.28 | -3.13 (inactive) | -1.01 (inactive) | -1.12 (inactive) |
| CC(C)C(=C=CC[C@@H](O)c1ccccc1OCCO)CCO | 0.61 | -13 (active) | 0.11 (inactive) | -5.28 (inactive) | -0.0828 (inactive) | 0.413 (inactive) | 0.272 (inactive) | 0.123 (inactive) | 1.28 | -0.318 | 0.305 (inactive) | -0.161 | -0.637 | -2.91 (inactive) | -0.306 (inactive) | 0.231 (inactive) |
| CCc1oc(CC[C@@H](CO)NC(=O)NCCn2cc(C3(O)CCCCC3)nn2)c(C(=O)OC)c1C(=O)OC | -0.676 | -1.16 (inactive) | -0.658 (inactive) | -0.32 (inactive) | -0.109 (inactive) | -0.298 (inactive) | -0.247 (inactive) | -0.64 (inactive) | -0.626 | -0.0078 | 1.53 (inactive) | 0.875 | -0.397 | -3.56 (inactive) | 0.259 (inactive) | -0.0163 (inactive) |
| C=C[C@H](COC(C)=O)N(C(=O)OC(C)(C)C)S(=O)(=O)c1ccc(Br)cc1 | 0.738 | -0.705 (inactive) | -0.76 (inactive) | -0.0237 (inactive) | -0.621 (inactive) | 0.625 (inactive) | 0.623 (inactive) | 0.386 (inactive) | -0.17 | 0.137 | 0.252 (inactive) | -0.263 | 1.18 | -2.87 (inactive) | -0.255 (inactive) | 0.0038 (inactive) |
